# According to PubChem BioAssay AID1851 (National Center for Advancing Translational Sciences (NCATS), 2009):
# The whole screen tested about 16,000 compounds, of which about 5,800 (36%) were called active. Inconclusive results (about 23%) are left out. This is one part of the list. Unmarked numbers belong to inactive results. Calls come from the whole dose curve; as a rule, active = well fitted curve in the direction sought with a large enough effect; inconclusive = small, poorly fitted or top-dose-only effect, or effect the other way; inactive = no such curve, though single readings can be large or run the other way.
# Biological target: Cytochrome P450 2C19 (Homo sapiens) (UniProt P33261)
# Sequence (P33261 whole entry, looked up): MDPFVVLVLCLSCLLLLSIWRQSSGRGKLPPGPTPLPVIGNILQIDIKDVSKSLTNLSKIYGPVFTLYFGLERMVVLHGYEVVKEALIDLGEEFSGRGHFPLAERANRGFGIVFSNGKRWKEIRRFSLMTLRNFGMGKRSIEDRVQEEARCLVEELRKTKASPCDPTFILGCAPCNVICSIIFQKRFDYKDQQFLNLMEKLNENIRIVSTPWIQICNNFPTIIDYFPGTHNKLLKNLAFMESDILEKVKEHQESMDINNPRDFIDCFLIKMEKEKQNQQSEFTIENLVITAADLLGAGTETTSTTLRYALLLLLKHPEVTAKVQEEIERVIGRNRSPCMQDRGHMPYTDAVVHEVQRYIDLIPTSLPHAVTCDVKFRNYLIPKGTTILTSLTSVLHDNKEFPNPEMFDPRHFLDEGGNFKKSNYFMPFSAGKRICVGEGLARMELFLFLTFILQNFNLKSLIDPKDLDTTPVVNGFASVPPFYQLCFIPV
# Assay: Cytochrome panel assay with activity outcomes
# Conditions: recombinant CYP, pro-luciferin dealkylation, luminescence, p450-cyp2c19; series mostly up to 57.1 µM
# % is set by controls: 0 for no effect and ±100 for the full control effect.
SMILES,AC50,"activity, negative = inhibition"
O=C(NCCC1=CCCCC1)C1CCCN(c2nc3ccccc3o2)C1 (stereo not drawn),2.82 µM (active),–
COc1ccc2c(c1)-c1ccccc1S(=O)(=O)N2C,14.1 µM (active),–
Cc1cccc(CNc2ncncc2-c2cccnc2)c1,10 µM (active),–
O=C(CCCn1c(=S)[nH]c2ccc(Br)cc2c1=O)N1CCN(c2ccccn2)CC1,2.51 µM (active),–
Cc1c(NCc2cc(Cl)ccc2O)c(=O)n(-c2ccccc2)n1C,5.62 µM (active),–
CN(C)c1ncc2nc(-c3ccccc3)c(=O)n(Cc3ccc(F)cc3)c2n1,inactive,–
COc1ccc(-n2c(=O)cnc3cnc(N4CCNCC4)nc32)cc1,inactive,–
COc1ccc(NC(=O)N2CC3(CCN(C(=O)c4ccco4)CC3)C2)cc1,inactive,–
CCCCNc1nc(-c2ccccc2)c(C(=O)OCC)cc1C#N,17.8 µM (active),–
COc1cccc(Nc2ncc3nc(-c4ccccc4)c(=O)n(Cc4cccs4)c3n2)c1,inactive,–
CC[C@H]1CC[C@H]2[C@@H]3CC=C4C[C@H](OC(C)=O)[C@@H](N)C[C@@]4(C)[C@H]3CC[C@@]12C,–,22.6% [at 11.4 µM]
COc1ccc(CC(=S)N2CCOCC2)cc1OC,10 µM (active),–
COc1ccc(Br)cc1/C=C/C(=O)Nc1c(C)cccc1C,4.47 µM (active),–
CSC1(SC2=NCCN2)SC2(NCCN2)S1,1.58 µM (active),–
Cc1nc2cnc(N(C)C)nc2n(Cc2ccc(F)cc2)c1=O,1.58 µM (active),–
COc1cc(C(=O)OCC(=O)Nc2cc(C)on2)cc(OC)c1OC,inactive,–
O=C(Nc1cccc(C(F)(F)F)c1)c1ccc(Cn2cc(Br)cn2)o1,2.24 µM (active),–
N=C(N)SCCc1ccc(OCc2ccc([N+](=O)[O-])cc2)cc1,inactive,–
N#Cc1cccc(-c2nc(NCc3cccnc3)c3ccccc3n2)c1,inactive,–
c1csc(CNc2cc(-c3ccoc3)ncn2)c1,10 µM (active),–
COc1ccc(NC(=O)N2CCCC3(CCN(S(C)(=O)=O)CC3)C2)cc1,inactive,–
CCOC(=O)c1c(-c2ccc(OC)cc2)csc1NC(=O)CCN1C(=O)c2ccccc2C1=O,5.62 µM (active),–
NC(=O)N1c2ccccc2C=Cc2ccccc21,–,-26.8% [at 25.6 µM]
CON1C(=O)C(=O)N(OC)C2CCCCC21 (stereo not drawn),inactive,–
COc1cc(/C=C(/NC(=O)c2ccccc2Cl)C(=O)O)cc(OC)c1OC,inactive,–

SMILES,AC50,"activity, negative = inhibition"
CN(C)c1oc(-c2ccccc2)nc1C#N,15.8 µM (active),–
COC(=O)CSc1nnc(CNc2ccc(Cl)cc2)n1-c1ccccc1,5.01 µM (active),–
COc1ccc(CCN(C)CCC(=O)Nc2c(C)cc(C)cc2C)cc1OC,inactive,–
O=c1c(-c2cccc(Cl)c2)nc2cncnc2n1C1CC1,inactive,–
O=c1cnc2cnc(Oc3cccc(Cl)c3)nc2n1C1CC1,15.8 µM (active),–
CCCCCCN(CCCCCC)C(=O)Cc1c(-c2ccc(F)cc2)[nH]c2ccccc12,3.98 µM (active),–
Cc1nnc(-c2cnn(-c3ccccc3)c2N)n1Cc1ccc(F)cc1,17.8 µM (active),–
Nc1ccn([C@@H]2CC[C@H](CO)O2)c(=O)n1,inactive,–
CC1CC(C)CN(C(=O)CSc2nnc(CSc3ncccn3)n2C)C1 (stereo not drawn),14.1 µM (active),–
O=C(O)c1cc(C(=O)C(=O)c2cc(C(=O)O)c(O)c3ccccc23)c2ccccc2c1O,–,-29.3% [at 11.4 µM]
COc1cccc(Cn2c(=O)c(-c3cc(F)cc(F)c3)nc3cnc(N(C)C)nc32)c1,inactive,–
NS(=O)(=O)c1cc(C(=O)O)cc(N2CCCC2)c1Oc1ccccc1,inactive,–
C[C@@]1(C(NC(=O)Cc2ccc(C(F)(F)F)cc2)c2ccc(-c3ccccc3)cc2)C[C@H]1C1CCCCC1 (stereo partly drawn),inactive,–
CCCC[P+](CCCC)(CCCC)Cc1ccc(NC(=O)[C@@H](Cc2ccc3ccccc3c2)NC(=NC2CCCCC2)NC2CCCCC2)cc1,inactive,–
COC(=O)N1CCC2(CCN(Cc3cc(C(F)(F)F)cc(C(F)(F)F)c3)CC2)CC1,inactive,–
COCCNC(=O)CCn1nc(-c2ccc(Cl)cc2)ccc1=O,inactive,–
CCCCc1cc2ccccc2c(OCCN(C)C)n1,inactive,–
CC(=O)OC[C@@H]1O[C@@H](O/N=C2/C[C@@H](O)[C@@H](O)[C@@H]3[C@@H]4C(=O)N(C5CCCCC5)C(=O)[C@H]4CC[C@H]23)[C@H](OC(C)=O)[C@H](OC(C)=O)[C@@H]1OC(C)=O,–,9.71% [at 11.4 µM]
O=C(NCc1cn(-c2ccccc2)nc1-c1ccccc1)c1cc([N+](=O)[O-])cc([N+](=O)[O-])c1,1.78 µM (active),–
COc1ccccc1CCn1c(=O)c(-c2cccc(F)c2)nc2cncnc21,1 µM (active),–
NCCCCCCNS(=O)(=O)c1cccc2ccccc12,1 µM (active),–
O=C(O)CSc1cc(C(F)(F)F)nc(-c2ccccn2)n1,inactive,–
COc1cccc(OCC(=O)NN=C2c3ccccc3-c3ccccc32)c1,0.708 µM (active),–
Cn1cccc1C(=O)N1CCC[C@@]2(CCN(Cc3ccc(C#N)cc3)C2)C1,inactive,–
Cc1ccccc1-c1nc(N2CCNCC2)c2ccccc2n1,inactive,–

SMILES,AC50,"activity, negative = inhibition"
COCC(=O)N(C)c1nnc(-c2ccc([N+](=O)[O-])cc2)s1,inactive,–
FC(F)(F)c1cc(CN2CCCC3(CCNCC3)C2)cc(C(F)(F)F)c1,inactive,–
COc1cc(NC(=O)c2cc3nc(-c4ccccc4)cc(-c4ccccc4)n3n2)cc(OC)c1OC,6.31 µM (active),–
CCOC(=O)c1ccc(S(=O)(=O)Nc2ccc3cn[nH]c3c2)cc1,3.16 µM (active),–
COc1ccc2[nH]cc(CCNc3ncncc3-c3c(C)noc3C)c2c1,3.16 µM (active),–
COc1cc(O)c2c(O)c3c(c4c2c1[C@@]1(C4)C(C)=CCCC1(C)C)[C@H](O)[C@@]1(O)CC(=O)C(C(N)=O)=C(O)[C@]1(O)C3=O,2.51 µM (active),–
CC(C)(C)c1cc(C(=O)O)c(CN2CCCCC2)o1,inactive,–
CN1C(=O)C[C@H](c2ccccc2)C1=O,inactive,–
Oc1cc2c(c(Cl)c1O)CCNC[C@H]2c1ccccc1,inactive,–
O=S(=O)(c1cccc(C(F)(F)F)c1)N1CCC(c2cc(-c3cccc4ccccc34)n[nH]2)CC1,7.08 µM (active),–
COc1ncc2nc(-c3ccc(Cl)cc3)c(=O)n(-c3ccccc3)c2n1,inactive,–
O=C(O)c1nn(-c2ccccc2-c2n[nH]c(=O)[nH]c2=O)c(=O)[nH]c1=O,–,20.9% [at 11.4 µM]
CCCCOc1ccc(C(=O)N/C(=C\c2ccc(OC)cc2)C(=O)OCc2ccco2)cc1,3.98 µM (active),–
O=c1c(-c2ccc(F)c(F)c2)nc2cncnc2n1Cc1ccccc1Cl,6.31 µM (active),–
CCn1c(-c2ccccc2Cl)nn(CC(=O)Nc2ccccc2OC)c1=S,0.891 µM (active),–
COC(=O)N1CCC2(CC1)CN(c1ccc(-c3ccccc3)cc1)C2,inactive,–
CC1CCC(NC(=O)CC(C)(C)Cc2nc3ccccc3c(=O)[nH]2)CC1 (stereo not drawn),6.31 µM (active),–
COc1ccc2[nH]cc(CCNc3ncnc4ccc(-c5ccccc5OC)cc34)c2c1,2 µM (active),–
CCc1ccccc1NC(=O)C(C)n1nc([N+](=O)[O-])c(Br)c1C (stereo not drawn),2.51 µM (active),–
COC(=O)[C@@]1(Cc2ccccc2)[C@@H]2C(=CC(=O)[C@H]2CC(=O)C(=O)N(C)C)CN1C(=O)c1ccccc1,inactive,–
CC(C)(C)n1nc(-c2ccc(Cl)cc2)c2c(N)ncnc21,2 µM (active),–
CC(=O)c1ccc(OC(=O)C2c3ccccc3Oc3ccccc32)cc1,25.1 µM (active),–
COC(=O)[C@H]1C[C@@H]1[C@H](NC(=O)c1cc(C)on1)c1ccccc1,20 µM (active),–
CCc1cccc(NC(=O)CN(C)S(=O)(=O)c2cnc[nH]2)c1,0.447 µM (active),–
COc1ccc(C(=O)Oc2cc(/C=N/NS(=O)(=O)c3ccc(C)cc3)ccc2OC)cc1,1.78 µM (active),–

SMILES,AC50,"activity, negative = inhibition"
CN(C)c1nccc(N(Cc2ccccc2)Cc2ccccc2)c1C#N,4.47 µM (active),–
C[C@@H]1CCN=C(N)S1,inactive,–
C[C@H](NC[C@H](O)CP(=O)(O)CC1CCCCC1)c1ccc(Cl)c(Cl)c1,inactive,–
O=C(N/N=C/c1ccc(Cl)cc1)Nc1ccccc1,11.2 µM (active),–
CCOC(=O)N1CCN(C(=O)CCn2nc(-c3ccccc3)ccc2=O)CC1,inactive,–
O=c1c(-c2ccc(F)cc2)nc2cnc(Nc3ccccc3)nc2n1Cc1cccs1,inactive,–
Cc1cc(C)nc(NC(=O)c2cccc([N+](=O)[O-])c2C)n1,inactive,–
Cc1cnc(CNc2cc(-c3ccccc3CN(C)C)ncn2)cn1,inactive,–
N.N.O=C(O)C1(C(=O)O)CCC1.[Pt],3.98 µM (active),–
COc1ccc(S(=O)(=O)N2CCN(CC(=O)Nc3cc(OC)cc(OC)c3)CC2)cc1,14.1 µM (active),–
CNc1cc(OC)c(C(=O)N[C@@H]2CCN(Cc3ccccc3)[C@H]2C)cc1Cl,inactive,–
O=C(Nc1ccccc1)N1CCCC2(CCNCC2)C1,inactive,–
N#Cc1cc2nc(O)c(O)nc2cc1[N+](=O)[O-],inactive,–
CN(C)CCC=C1c2ccccc2C=Cc2ccccc21,inactive,–
Cc1ccc(S(=O)(=O)/N=C2/NC(=O)/C(=C/c3cccnc3)S2)cc1,2.24 µM (active),–
COc1cc2nc(SCc3ccc(Cl)cc3Cl)n(Cc3cccs3)c(=N)c2cc1OC,2.51 µM (active),–
N/C(=N\OC(=O)c1cc(-c2ccccc2)nc2ccccc12)c1ccc(Cl)cc1,7.94 µM (active),–
CCOc1ccc(C(=O)CN2CCN(S(=O)(=O)c3ccc(F)cc3)CC2)cc1,7.08 µM (active),–
Cc1ccc(NC(=O)N/C=C/c2ccco2)cc1C,3.16 µM (active),–
CCOC(=O)c1cc(CC)sc1NC(=O)C(c1ccccc1)c1ccccc1,8.91 µM (active),–
O=C(NC1(C(F)(F)F)NC(=O)N(Cc2cccnc2)C1=O)c1ccccc1 (stereo not drawn),15.8 µM (active),–
CCCc1cc(=O)[nH]c(SCc2cc(Cl)ccc2OC(F)F)n1,2.82 µM (active),–
O=S1(=O)N[C@H]2CC[C@@H]3NS(=O)(=O)N[C@H]4CC[C@H](N1)N4S(=O)(=O)N23,–,11.2% [at 11.4 µM]
